# Measured values: PubChem BioAssay (NCATS)
# “And” between values parts separate entries of the source, which are not always exact repeats. Equal values may be shown once. A number with no mark means an inactive call. Inconclusive results are not listed. Where a call stands in place of a potency, no number is given. The source made the active and inactive calls. Unless noted, calls follow the shape of the dose curve; as a rule, active = well fitted curve in the direction sought with a large enough effect; inconclusive = small, poorly fitted or top-dose-only effect, or another doubt; inactive = no such curve, though single readings can be large; an effect the other way counts as inactive or inconclusive.
# What was measured:
# [1] = Cell Viability - Hek293 (AID 427;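 active = compounds whose dose-response curve shows a full or clear partial loss of cell viability, called from curve shape rather than a numeric limit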;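 also: potency is read from the fitted curve at half-maximal effect; cells exposed to compound for 40 hours at 37 °C before reading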); conditions: qHTS
# Procedure, shortened: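 qHTS, human embryonic kidney (adenovirus-transformed) cells; 40 hr cpd, 37 °C; CellTiter-Glo ATP luminescence. Norm: DMSO = 0, 100 uM tamoxifen = 100% inhibition. Hill-fit AC50.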
# [2] = Cell Viability - N2a (AID 540); conditions: N2a mouse neuroblastoma cell viability; at 92.2 µM (top of the series);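 also: cells exposed to compound for 40 h at 37 °C; nearly all actives have a fitted effect of over 45% in size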
# Procedure, shortened: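 First, 1500 N2a cells per well incubate 5 hr at 37 °C; next, compounds are added and incubated 40 hr at 37 °C; finally CellTiter-Glo is added and luminescence read after 20 min, with AC50 derived by Hill modeling.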
# [3] = Cellular Toxicity (caspase-3) Hek293 (AID 664); conditions: HEK293 caspase-3 activation, DMSO = 0%, 100 µM tamoxifen = 100%; series mostly up to 92.2 µM;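 also: cells exposed to compound for 16 h at 37 °C before readout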
# Procedure, shortened: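 Activation of caspase-3/7 is measured as increased luminescence from cleaved peptide-aminoluciferin substrate in HEK293 cells treated 16 hours at 37 °C. AC50 values come from Hill-equation fits of concentration-response data.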
# [4] = Cell Viability - LYMP2-001 (AID 921); conditions: LYMP2-001 lymphoblastoid cell viability; series mostly up to 92.2 µM;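 also: cells exposed to compound for 24 h at 37 °C; nearly all actives have a fitted effect of over 70% in size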
# Procedure, shortened: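 Steps: seed 2500 lymphoblastoid cells/well; 5 hr, 37 C; add compound; 24 hr, 37 C; CellTiter-Glo reagent, 30 min room temperature; read luminescence. Concentration-response modeled by Hill equation for AC50.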
# [5] = MultiTox-Fluor Cytotoxicity Assay - LYMP1-003 - Live Cells (AID 962); conditions: LYMP1-003 lymphoblastoid cells, MultiTox-Fluor live-cell protease fluorescence; series mostly up to 92.2 µM;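 also: cells exposed to compound for 16 hours at 37 °C; cytotoxic hits lower the live-cell protease signal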
# Procedure, shortened: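 Cells plated at 2500 per well and incubated 5 hr; compounds added and incubated 16 hr at 37 C; MultiTox-Fluor reagent added for 60 min at room temperature; fluorescence of liberated AFC measured at 405/510 nm.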
# [6] = Cell Viability - LYMP1-003 - Assay at 40 hr (AID 964); conditions: LYMP1-003 lymphoblastoid viability; series mostly up to 92.2 µM; also: nearly all actives have a fitted effect of over 60% in size
# Procedure, shortened: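 This qHTS cytotoxicity screen treats human lymphoblastoid cells (LYMP1-003) with compounds for 40 hr and quantifies cellular ATP via luciferase luminescence.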
# [7] = Cell Viability - LYMP2-005 (AID 967); conditions: LYMP2-005 lymphoblastoid cell viability; series mostly up to 92.2 µM;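 also: cells exposed to compound for 24 h at 37 °C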
# Procedure, shortened: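 Acute cytotoxicity is scored as a concentration-dependent drop in intracellular ATP in human lymphoblastoid LYMP2-005 cells after 24 h compound treatment. ATP is quantified by luciferase luminescence, and AC50 is derived by Hill-equation modelling.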
# [8] = Cell Viability - LYMP2-011 (AID 969); conditions: LYMP2-011 lymphoblastoid cells viability; series mostly up to 92.2 µM;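 also: cells exposed to compound for 24 hours; nearly all actives have a fitted effect of over 60% in size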
# Procedure, shortened: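 Acute toxicity is scored as a concentration-dependent drop in intracellular ATP of a human lymphoblastoid line after 24 hr treatment. Values are AC50s modeled with the Hill equation.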
# [9] = Cell Viability - LYMP2-017 (AID 972); conditions: LYMP2-017 lymphoblastoid cell viability; series mostly up to 92.2 µM;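 also: cells exposed to compound for 24 hours at 37 °C; nearly all actives have a fitted effect of over 55% in size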
# Procedure, shortened: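 Steps: plate 2500 lymphoblastoid cells per well; incubate 5 hr at 37 C; add compound across a concentration series and incubate 24 hr at 37 C; add CellTiter-Glo and read luminescence after 30 min at room temperature; fit Hill curves for AC50.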
# [10] = Cell Viability - LYMP2-019 (AID 973); conditions: LYMP2-019 lymphoblastoid cell line viability; series mostly up to 92.2 µM;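 also: cells exposed to compound for 24 h at 37 °C; nearly all actives have a fitted effect of over 55% in size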
# Procedure, shortened: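 Cells plated at 2500/well and allowed 5 hr at 37 C before compound addition. After 24 hr incubation, CellTiter-Glo reagent was added, plates sat 30 min at room temperature, and luminescence was recorded.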
# [11] = Cell Viability - LYMP2-023 (AID 975); conditions: LYMP2-023 lymphoblastoid cell viability; series mostly up to 92.2 µM;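 also: cellular ATP measured by luciferase luminescence as viability proxy; cells exposed to compound for 24 hours at 37 °C; nearly all actives have a fitted effect of over 55% in size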
# Procedure, shortened: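 Concentration-dependent drop in intracellular ATP measures acute cytotoxicity in a human lymphoblastoid line treated for 24 hours in complete culture medium. AC50 values are taken from Hill-equation fits of qHTS data.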
# [12] = Cell Viability - LYMP2-010 (AID 981); conditions: LYMP2-010 lymphoblastoid cell viability, qHTS; series mostly up to 92.2 µM;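 also: cells exposed to compound for 24 hours at 37 °C; nearly all actives have a fitted effect of over 55% in size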
# Procedure, shortened: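 Acute toxicity is scored as a concentration-dependent loss of cellular ATP in human lymphoblastoid cells after 24 hr compound exposure in complete medium. Tetraoctylammonium bromide is the positive control.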
# [13] = Cell Viability - LYMP2-016 (AID 984); conditions: LYMP2-016 lymphoblastoid cell viability, qHTS; series mostly up to 92.2 µM
# Procedure, shortened: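 Cells were seeded at 2500 per well and rested 5 hr before a 24 hr compound exposure at 37 C. Viability was then gauged as cellular ATP by luciferase luminescence, with AC50 values fitted to the Hill equation.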
# [14] = Cell Viability - LYMP2-018 (AID 985); conditions: LYMP2-018 lymphoblastoid cells, viability (qHTS); series mostly up to 92.2 µM; also: nearly all actives have a fitted effect of over 50% in size
# Procedure, shortened: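 Acute cytotoxicity is scored as a concentration-dependent drop in intracellular ATP after 24 hr exposure of the lymphoblastoid line in complete culture medium, measured by luciferase luminescence. Potency is expressed as AC50 from Hill modelling.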
# [15] = Cell Viability - LYMP2-020 (AID 986); conditions: series mostly up to 92.2 µM
# Procedure, shortened: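 Acute cytotoxicity in a human lymphoblastoid line is scored as a concentration-dependent fall in cellular ATP after 24 hr at 37 C in complete medium. The positive control is tetraoctylammonium bromide, and potency is given as Hill-fit AC50.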
# [16] = Cell Viability - LYMP2-022 (AID 987); conditions: LYMP2-022 lymphoblastoid cell viability; series mostly up to 92.2 µM; also: nearly all actives have a fitted effect of over 55% in size
# Procedure, shortened: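 Acute toxicity in a human lymphoblastoid line is scored as decreased intracellular ATP after 24 hr compound treatment at 37 C. ATP is measured by CellTiter-Glo luminescence; curves are fitted with the Hill equation to give AC50.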
# [17] = Cell Viability - LYMP2-026 (AID 989); conditions: LYMP2-026 lymphoblastoid cell viability, qHTS; series mostly up to 92.2 µM;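 also: cells exposed to compound for 24 h at 37 °C; nearly all actives have a fitted effect of over 50% in size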
# Procedure, shortened: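 Concentration-dependent loss of intracellular ATP in human lymphoblastoid cells after 24 hr at 37 C, quantified by luciferase luminescence. AC50 derived from standard Hill equation.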
# [18] = Cell Viability - LYMP1-002 - Assay at 40 hr (AID 994); conditions: LYMP1-002 lymphoblastoid cell viability; series mostly up to 92.2 µM; also: nearly all actives have a fitted effect of over 60% in size
# Procedure, shortened: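 Viability in the human lymphoblastoid line was measured as intracellular ATP via CellTiter-Glo after 40 hr compound exposure. Tetraoctylammonium bromide served as positive control.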
# [19] = biological target: Thyroid hormone receptor beta (Homo sapiens) (UniProt P10828); test: qHTS assay for small molecule antagonists of thyroid hormone receptor beta signaling (AID 588547; active = well fitted inhibition curve with a large enough effect in the signal ratio, with a control signal flat, not every such curve was filed as active; the % refers to the signal ratio;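 also: cells stimulated with 0.4 nM T3 agonist during compound exposure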); conditions: TR-UAS-bla HEK293, beta-lactamase ratio, antagonist mode, 18 h
# Procedure, shortened: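 TR-UAS-bla GripTite HEK293 cells in 2% charcoal/dextran FBS medium; compounds 0.59 nM to 92 uM with T3 at 0.4nM final, 18 h at 37 C. Beta-lactamase read by CCF4 fluorescence (460/530 nm); Hill fits gave IC50 and efficacy.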
# [20] = qHTS assay for small molecule disruptors of the mitochondrial membrane potential - 5 hr assay (AID 651755; calls by dose curve; also: nearly all actives have a fitted effect of over 40% in size; also: potency is read from the fitted curve at half-maximal effect); conditions: JC-1-type ratio dye; series mostly up to 92.2 µM
# Procedure, shortened: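 HepG2 cells (2,000/well), attached overnight, exposed to compound 5 hr at 37C, then Mito-MPS dye 30 min. Fluorescence read for monomers (490/535 nm) and aggregates (540/590 nm).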
# Sequence of Thyroid hormone receptor beta (Homo sapiens) (P10828 whole entry, looked up): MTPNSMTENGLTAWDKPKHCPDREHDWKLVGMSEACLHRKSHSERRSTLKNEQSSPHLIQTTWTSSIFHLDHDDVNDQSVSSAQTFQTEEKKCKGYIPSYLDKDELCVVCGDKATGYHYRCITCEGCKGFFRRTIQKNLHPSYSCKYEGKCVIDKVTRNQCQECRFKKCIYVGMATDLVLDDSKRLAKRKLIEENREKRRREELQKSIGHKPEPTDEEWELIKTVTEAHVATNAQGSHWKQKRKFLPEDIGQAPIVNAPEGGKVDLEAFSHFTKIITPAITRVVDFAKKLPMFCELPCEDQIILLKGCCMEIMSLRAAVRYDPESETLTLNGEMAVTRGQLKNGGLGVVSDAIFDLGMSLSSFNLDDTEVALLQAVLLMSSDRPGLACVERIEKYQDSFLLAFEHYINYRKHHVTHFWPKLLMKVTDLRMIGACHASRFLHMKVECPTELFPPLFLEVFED
Compound,Potency [1] [µM],"activity change, negative = cytotoxicity [2]",outcome [3],Potency [4],Potency [5],Potency [6],Potency [7],Potency [8],Potency [9],Potency [10],Potency [11],Potency [12],Potency [13],Potency [14],Potency [15],Potency [16],Potency [17],Potency [18],activity change % (negative = inhibition) [19],Potency [20]
O=C(Cl)/C=C/C(=O)Cl,> 92,3.07%,inactive,inactive,inactive,inactive,inactive,inactive,inactive,inactive,inactive,inactive,inactive,inactive,inactive,inactive,inactive,inactive,2.64%,inactive
Nc1c(Cl)c(Cl)nc(C(=O)O)c1Cl,> 92,-4.43%,inactive,inactive,inactive,inactive,inactive,inactive,inactive,inactive,inactive,inactive,inactive,inactive,inactive,inactive,inactive,inactive,-17.9% and -15% and -2.55%,inactive
Oc1ccc(Cl)cc1Cl,> 92,-5.05%,inactive,inactive,inactive,inactive,inactive,inactive,inactive,inactive,inactive,inactive,inactive,inactive,inactive,inactive,inactive,inactive,16.9% and -6.49%,inactive
CCC[CH2][Sn]([Cl])([Cl])[Cl],> 92,12.4%,inactive,inactive,inactive,inactive,inactive,inactive,inactive,inactive,inactive,inactive,inactive,inactive,inactive,inactive,inactive,inactive,9.88%,inactive
ClC(Cl)=C(Cl)Cl,> 92,-8.38% and -0.61%,inactive,inactive,inactive,inactive,inactive,inactive,inactive,inactive,inactive,inactive,inactive,inactive,inactive,inactive,inactive,inactive,-10.3% and -3.55%,inactive
O=NN(CCO)CCO,> 92,-10.5%,inactive,inactive,inactive,inactive,inactive,inactive,inactive,inactive,inactive,inactive,inactive,inactive,inactive,inactive,inactive,inactive,-10.8%,inactive
CCOc1ccc(N)cc1,> 92,-4.95%,inactive,inactive,inactive,inactive,inactive,inactive,inactive,inactive,inactive,inactive,inactive,inactive,inactive,inactive,inactive,inactive,-6.64%,inactive
C=CC(=C)C,> 92,4.7%,inactive,inactive,inactive,inactive,inactive,inactive,inactive,inactive,inactive,inactive,inactive,inactive,inactive,inactive,inactive,inactive,3.52%,inactive
COc1ccc(N)cc1,> 92,-29.2% and -31.3%,inactive,inactive,inactive,inactive,inactive,inactive,inactive,inactive,inactive,inactive,inactive,inactive,inactive,inactive,inactive,inactive,8.16% and -11.7%,inactive
CC(C)(c1ccccc1)c1ccc(O)cc1,> 92,-9.3%,–,inactive,inactive,inactive,inactive,inactive,inactive,inactive,inactive,inactive,inactive,inactive,inactive,inactive,inactive,inactive,-5.71% and 17.9%,33.5 µM (active)
OCC(Br)CBr (stereo not drawn),> 92,-8.1%,inactive,inactive,inactive,inactive,inactive,inactive,inactive,inactive,inactive,inactive,inactive,inactive,inactive,inactive,inactive,inactive,1.09%,inactive
S=C=Nc1cccc2ccccc12,> 92,6.83%,inactive,inactive,inactive,inactive,inactive,inactive,inactive,inactive,inactive,inactive,inactive,inactive,inactive,inactive,inactive,inactive,-1.91%,inactive
CN=C=S,> 92,-7.58%,inactive,inactive,inactive,inactive,–,inactive,inactive,inactive,inactive,inactive,inactive,inactive,inactive,inactive,inactive,inactive,-1.38% and -7.2%,inactive
BrCCBr,> 92,-0.148%,inactive,inactive,inactive,inactive,inactive,inactive,inactive,inactive,inactive,inactive,inactive,inactive,inactive,inactive,inactive,inactive,-9.28%,inactive
C=C(Cl)Cl,> 92,3.46%,inactive,inactive,inactive,inactive,inactive,inactive,inactive,inactive,inactive,inactive,inactive,inactive,inactive,inactive,inactive,inactive,-6%,inactive
CCCCCCCC(=O)Cl,> 92,1.92%,inactive,inactive,inactive,inactive,inactive,inactive,inactive,inactive,inactive,inactive,inactive,inactive,inactive,inactive,inactive,inactive,11.9%,inactive
N#CCCCl,> 92,-2.76% and -3.85%,inactive,inactive,inactive,inactive,inactive,inactive,inactive,inactive,inactive,inactive,inactive,inactive,inactive,inactive,inactive,inactive,-2.7% and 7.92%,inactive
O=[N+]([O-])c1ccc(Cl)c(Cl)c1,> 92,-3.37%,inactive,inactive,inactive,inactive,inactive,inactive,inactive,inactive,inactive,inactive,inactive,inactive,inactive,inactive,inactive,inactive,-4.24%,inactive
CCN(CC)c1ccccc1,> 92,3.96%,inactive,inactive,inactive,inactive,inactive,inactive,inactive,inactive,inactive,inactive,inactive,inactive,inactive,inactive,inactive,inactive,-7.69%,inactive
CCOP(=S)(OCC)SCSC(C)(C)C,> 92,-4.96%,inactive,inactive,inactive,inactive,inactive,inactive,inactive,inactive,inactive,inactive,inactive,inactive,inactive,inactive,inactive,inactive,-5% and -15.6%,inactive
C=CCOC(C)=O,> 92,-14.3%,inactive,inactive,inactive,inactive,inactive,inactive,inactive,inactive,inactive,inactive,inactive,inactive,inactive,inactive,inactive,inactive,14.6%,inactive
ClC(Cl)(Cl)c1ccccc1,> 92,2.93% and 2.42%,inactive,inactive,inactive,inactive,inactive,inactive,inactive,inactive,inactive,inactive,inactive,inactive,inactive,inactive,inactive,inactive,-2.31% and -2.68%,inactive
O=[N+]([O-])c1cccc2ccccc12,> 92,2.46%,inactive,inactive,inactive,inactive,inactive,inactive,inactive,inactive,inactive,inactive,inactive,inactive,inactive,inactive,inactive,inactive,7.72% and 4.17%,inactive
C=CCOC(=O)c1ccccc1N,> 92,1.61%,inactive,inactive,inactive,inactive,inactive,inactive,inactive,inactive,inactive,inactive,inactive,inactive,inactive,inactive,inactive,inactive,-21.1%,inactive
